# According to PubChem BioAssay (NCATS):
# Several values for one entry are separate records, joined by “and”; a condition that tells them apart may be missing. Equal entries are not always repeated. Results filed as inconclusive are left out. Activity calls are given as the source filed them. Unless noted, the call rests on the fitted dose curve; in most records, active means well fitted curve in the direction sought with a large enough effect; inconclusive means small, poorly fitted or top-dose-only effect, or another doubt; inactive means no such curve, though single readings can be large; an effect the other way counts as inactive or inconclusive.
# Columns and labels:
# [1] = target: Cytochrome P450 1A2 (Homo sapiens) (UniProt P05177); experiment: p450-cyp1a2 (AID 410; calls by dose curve; further: potency means the concentration at half of the fitted maximal effect;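 on activity change, negative = inhibition: -100% = full effect of reference inhibitor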)
# Chain of Cytochrome P450 1A2 (Homo sapiens) (P05177 whole entry, looked up): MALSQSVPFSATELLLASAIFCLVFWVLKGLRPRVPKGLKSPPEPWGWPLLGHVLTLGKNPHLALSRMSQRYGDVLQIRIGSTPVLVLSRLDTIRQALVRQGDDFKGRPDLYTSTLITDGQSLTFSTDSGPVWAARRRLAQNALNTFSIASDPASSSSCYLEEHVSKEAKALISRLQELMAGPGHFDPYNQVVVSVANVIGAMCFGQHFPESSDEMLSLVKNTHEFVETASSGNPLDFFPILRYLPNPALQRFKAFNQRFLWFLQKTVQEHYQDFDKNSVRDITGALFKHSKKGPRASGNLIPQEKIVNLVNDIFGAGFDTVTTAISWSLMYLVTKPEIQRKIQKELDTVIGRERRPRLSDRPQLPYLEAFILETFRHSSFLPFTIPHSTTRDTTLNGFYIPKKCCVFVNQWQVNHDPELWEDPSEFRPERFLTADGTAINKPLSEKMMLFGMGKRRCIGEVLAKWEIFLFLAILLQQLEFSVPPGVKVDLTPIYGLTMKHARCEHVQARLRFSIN
# In short: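 20nM CYP1A2, 100uM Luciferin-ME (=Km), 100mM KPO4; cpd 10 min RT; +NADPH regen, 60 min RT; stop/detect 20 min; luminescence. Normalized to furafylline 57 uM = full inhibition.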
# [2] = target: Glucocorticoid receptor (Homo sapiens) (UniProt P04150); experiment: GR-EFC Redistribution (AID 451; calls by dose curve; further: potency means the concentration at half of the fitted maximal effect); settings: CHO-K1 GR-EFC translocation, beta-gal luminescence, 2 h
# Chain of Glucocorticoid receptor (Homo sapiens) (P04150 whole entry, looked up, the tested form may be a part): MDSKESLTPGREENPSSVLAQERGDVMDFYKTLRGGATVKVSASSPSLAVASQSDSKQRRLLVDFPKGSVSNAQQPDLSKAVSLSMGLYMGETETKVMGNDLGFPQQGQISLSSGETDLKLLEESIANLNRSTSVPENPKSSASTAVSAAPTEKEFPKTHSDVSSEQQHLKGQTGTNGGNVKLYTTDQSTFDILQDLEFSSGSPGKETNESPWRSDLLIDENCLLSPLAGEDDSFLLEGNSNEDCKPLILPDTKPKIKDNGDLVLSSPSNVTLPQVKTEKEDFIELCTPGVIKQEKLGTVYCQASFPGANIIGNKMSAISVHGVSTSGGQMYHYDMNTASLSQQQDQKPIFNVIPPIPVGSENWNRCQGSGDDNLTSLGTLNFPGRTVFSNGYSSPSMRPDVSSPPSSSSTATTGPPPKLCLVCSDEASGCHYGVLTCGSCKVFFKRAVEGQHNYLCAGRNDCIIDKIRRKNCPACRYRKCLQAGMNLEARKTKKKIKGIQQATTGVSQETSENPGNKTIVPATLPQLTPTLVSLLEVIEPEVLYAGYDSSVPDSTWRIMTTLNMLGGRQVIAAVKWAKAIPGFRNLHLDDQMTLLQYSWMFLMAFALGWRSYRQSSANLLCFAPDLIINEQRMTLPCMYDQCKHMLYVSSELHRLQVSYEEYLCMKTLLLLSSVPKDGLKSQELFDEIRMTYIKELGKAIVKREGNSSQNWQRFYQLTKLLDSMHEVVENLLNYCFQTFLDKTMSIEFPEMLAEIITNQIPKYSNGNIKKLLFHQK
# In short: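 CHO-K1 cells expressing nuclear EA and GR-ED fragments of b-gal; compounds titrated up to 46 uM final, 2 h at 37 C. GR nuclear translocation read as complemented b-gal luminescence after 1 h RT detection.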
# [3] = target: Mitogen-activated protein kinase 10 (Mus musculus) (UniProt Q61831); experiment: JNK3 AlphaScreen Assay (AID 530; active means well fitted curve in either direction with a large enough effect, not every such curve was filed as active;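 further: kinase came from lysate of stimulated human HepG2 cells; signal reports phosphorylation of biotinylated GST-cJun 1-79 at Ser73 with 10 µM ATP; on the % scale 0 is the no-effect control and ±100 the full control effect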)
# In short: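 HepG2 lysate (IL-1b/TNFa pre-activated) + biotin-GST-cJun 1-79 + anti-pSer73 cJun; cpd titration, 15 min RT; ATP 10 uM start; Tris pH 7.6, MgCl2, DTT, vanadate; beads in EDTA buffer; AlphaScreen.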
# [4] = target: 3',5'-cyclic-AMP phosphodiesterase 4B (Homo sapiens) (UniProt Q07343); experiment: qHTS Assay for Inhibitors of PDE-IV (AID 607; active means well fitted activation curve with a large enough effect in the main read-out, with a control signal flat, not every such curve was filed as active; further: % of control where 0% means no effect)
# Chain of 3',5'-cyclic-AMP phosphodiesterase 4B (Homo sapiens) (Q07343 whole entry, looked up): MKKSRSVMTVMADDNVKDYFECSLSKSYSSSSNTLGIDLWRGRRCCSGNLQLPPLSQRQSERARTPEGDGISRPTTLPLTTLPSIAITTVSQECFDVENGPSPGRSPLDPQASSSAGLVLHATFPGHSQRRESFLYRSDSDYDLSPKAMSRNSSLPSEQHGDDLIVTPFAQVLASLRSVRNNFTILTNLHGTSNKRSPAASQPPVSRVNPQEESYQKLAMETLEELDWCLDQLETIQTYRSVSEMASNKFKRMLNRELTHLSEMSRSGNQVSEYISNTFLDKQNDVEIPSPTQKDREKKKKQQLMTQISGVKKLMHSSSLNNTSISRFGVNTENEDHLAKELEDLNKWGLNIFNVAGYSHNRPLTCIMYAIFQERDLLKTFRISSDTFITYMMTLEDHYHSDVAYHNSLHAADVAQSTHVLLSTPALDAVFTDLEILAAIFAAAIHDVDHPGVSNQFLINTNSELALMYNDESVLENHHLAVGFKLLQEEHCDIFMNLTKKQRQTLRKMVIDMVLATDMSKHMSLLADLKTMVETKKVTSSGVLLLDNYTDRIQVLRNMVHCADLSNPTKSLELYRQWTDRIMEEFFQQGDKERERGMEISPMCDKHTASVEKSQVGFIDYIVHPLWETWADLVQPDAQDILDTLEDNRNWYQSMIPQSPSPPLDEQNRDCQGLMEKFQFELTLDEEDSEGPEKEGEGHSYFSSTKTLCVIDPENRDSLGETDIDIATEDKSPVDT
# In short: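 Live HEK293 cells with a modified cyclic nucleotide-gated (CNG) channel report intracellular cAMP via membrane-potential dye fluorescence (ex 535/em 590 nm). Endogenous PDE-IV was targeted. Compounds were tested at up to 22.9 uM final; RO 20-1724 100 uM served as control.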
# [5] = qHTS Assay for Lipid Storage Modulators (AID 1519; calls by dose curve); settings: Drosophila S3 cells, BODIPY lipid droplet/cell ratio, laser cytometry, cells loaded with oleic acid
# In short: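 Cells seeded at 5,000 per well were treated with compounds over a concentration series and loaded with oleic acid (400 uM, as added). Lipid droplet fluorescence (488 nm excitation, 500-530 nm channel) was read by laser-scanning cytometry and normalized to 20 uM Triacsin C.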
# [6] = test system: Zika virus NS2B-NS3 protease; experiment: Primary screen GU AMC qHTS for Zika virus inhibitors (AID 1347154);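 further: 0% = no-inhibitor control and -100% = no-enzyme control; nearly all actives have a fitted effect of over 70% in size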
# In short: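 Unlinked Zika NS2B hydrophilic domain–NS3 protease complex at 25 nM in 10 mM Tris-HCl pH 8.0, 0.01% Tween 20, with an AMC peptide substrate. Fluorescence change (340/450 nm) over 15 min at room temperature, normalized to controls, fitted to 4-parameter Hill.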
# [7] = qHTS profiling of the MIPE4 collection as inhibitors of Plasmodium falciparum (DD2) proliferation (AID 743345; call rule not given here); settings: P. falciparum Dd2 in erythrocytes, SYBR Green DNA, 72 h; at 28.5 µM (top of the series)
# In short: (§1)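 Parasite DNA was quantified by SYBR Green I fluorescence (ex 485, em 535 nm) after overnight lysis in saponin/Triton buffer at room temperature. Cultures at 0.3% parasitemia and 2.5% hematocrit were first exposed to compound for 72 h at 37 C; signals were normalised to artemisinin (0.29 uM) and vehicle wells.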
# [8] = qHTS profiling of the MIPE4 collection as inhibitors of Plasmodium falciparum (HB3) proliferation (AID 743347; call rule not given here;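 further: plate controls were DMSO vehicle wells for no effect and artemisinin wells for full effect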); settings: P. falciparum HB3 in erythrocytes, SYBR Green DNA, 72 h; at 28.5 µM (top of the series)
# In short: as §1
# [9] = Primary qHTS for small molecule stabilizers of the endoplasmic reticulum resident proteome: Secreted ER Calcium Modulated Protein (SERCaMP) assay (AID 1508630); further: on the % scale 0 is the no-effect control and ±100 the full control effect
# In short: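 The SH-SY5Y reporter protocol was run at 3 concentrations up to 38.3 uM (primary) or 11 concentrations (follow-up): 16 h compound, 100 nM thapsigargin for 4 h, then extracellular luciferase luminescence.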
# [10] = AP1 Signaling Pathway (AID 357; active means well fitted curve in either direction with a large enough effect, not every such curve was filed as active;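 further: ME-180 reporter cells stimulated with EGF at its EC50 level; on the % scale 0 is the no-effect control and ±100 the full control effect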); settings: ME-180 AP-1-bla reporter, EGF-induced, beta-lactamase ratio, 5 h; at 17.2 µM (top of the series)
# In short: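 Beta-lactamase reporter under AP-1 response element, ME-180 background. Stimulus: EC50 EGF. Compound exposure 5 h, 37 °C. Detection: CCF4, 2.5 h RT, 460/530 nm. Values: AC50 from titration.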
# [11] = NFAT Signaling Pathway (AID 444; active means well fitted curve in either direction with a large enough effect, not every such curve was filed as active;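 further: carbachol stimulus at about its EC50 of 1 µM final; on the % scale 0 is the no-effect control and ±100 the full control effect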); settings: Jurkat NFAT-bla M1, carbachol, beta-lactamase ratio, 5 h; at 17.2 µM (top of the series)
# In short: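 Jurkat cells with NFAT-driven β-lactamase reporter and co-expressed M1 receptor, stimulated with carbachol (final 1 uM, ~EC50), compound titration, 5 h at 37 °C. CCF4 loaded 1 h at RT; 460/530 nm ratio gave %activity and AC50.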
# [12] = Stat Signaling Pathway (AID 446; active means well fitted curve in either direction with a large enough effect, not every such curve was filed as active); settings: ME-180 (cervical carcinoma) SIE beta-lactamase reporter, IL-6 stimulated, 5 h; at 17.2 µM (top of the series)
# In short: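 Overnight-plated ME-180 cells bearing a STAT Inducible Element beta-lactamase reporter; 5 h co-exposure to compound and 40 pM IL-6; values normalized to 300 pM IL-6 and 125 nM JAK inhibitor controls.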
# [13] = target: Glucocorticoid receptor (Homo sapiens) (UniProt P04150); experiment: GR-GFP Redistribution (AID 450;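 active means compounds whose dose series gives a full or clear partial fitted curve of increased nuclear translocation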; further: potency means the concentration at half of the fitted maximal effect); settings: U2OS GR-GFP nuclear translocation, laser cytometry, 2 h
# [14] = target: Cytochrome P450 2D6 (Homo sapiens) (UniProt P10635); experiment: qHTS Assay for Inhibitors and Substrates of Cytochrome P450 2D6 (AID 891); further: potency means the concentration at half of the fitted maximal effect; nearly all actives have a fitted effect of over 60% in size
# Chain of Cytochrome P450 2D6 (Homo sapiens) (P10635 whole entry, looked up): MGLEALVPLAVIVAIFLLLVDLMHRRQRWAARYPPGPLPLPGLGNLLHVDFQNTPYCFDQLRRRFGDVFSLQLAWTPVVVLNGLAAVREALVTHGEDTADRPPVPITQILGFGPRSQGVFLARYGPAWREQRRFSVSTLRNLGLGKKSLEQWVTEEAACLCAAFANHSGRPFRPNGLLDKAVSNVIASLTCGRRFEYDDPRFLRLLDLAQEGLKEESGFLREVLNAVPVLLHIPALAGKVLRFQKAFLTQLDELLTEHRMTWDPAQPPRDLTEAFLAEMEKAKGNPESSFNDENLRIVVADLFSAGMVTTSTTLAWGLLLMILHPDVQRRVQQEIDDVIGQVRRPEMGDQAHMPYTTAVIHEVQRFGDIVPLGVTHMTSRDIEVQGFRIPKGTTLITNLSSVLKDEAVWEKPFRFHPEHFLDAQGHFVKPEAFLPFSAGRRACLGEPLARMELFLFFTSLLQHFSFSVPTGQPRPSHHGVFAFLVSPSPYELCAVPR
# In short: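 Luminescent read-out of luciferin formed by 5 nM human CYP2D6 demethylating 30 uM Luciferin-ME EGE (Km level) over 60 min at room temperature after NADPH regeneration addition. Data normalized to full inhibition by 1.43 uM quinidine.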
# [15] = target: Ubiquitin carboxyl-terminal hydrolase 1 (Homo sapiens) (UniProt O94782); experiment: Inhibitors of USP1/UAF1: Pilot qHTS (AID 504865);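 further: rhodamine fluorescence freed from ubiquitin-rhodamine substrate followed over time; top concentration of the series differs between compounds; on the % scale 0 is the no-effect control and ±100 the full control effect; nearly all actives have a fitted effect of over 35% in size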
# Chain of Ubiquitin carboxyl-terminal hydrolase 1 (Homo sapiens) (O94782 whole entry, looked up): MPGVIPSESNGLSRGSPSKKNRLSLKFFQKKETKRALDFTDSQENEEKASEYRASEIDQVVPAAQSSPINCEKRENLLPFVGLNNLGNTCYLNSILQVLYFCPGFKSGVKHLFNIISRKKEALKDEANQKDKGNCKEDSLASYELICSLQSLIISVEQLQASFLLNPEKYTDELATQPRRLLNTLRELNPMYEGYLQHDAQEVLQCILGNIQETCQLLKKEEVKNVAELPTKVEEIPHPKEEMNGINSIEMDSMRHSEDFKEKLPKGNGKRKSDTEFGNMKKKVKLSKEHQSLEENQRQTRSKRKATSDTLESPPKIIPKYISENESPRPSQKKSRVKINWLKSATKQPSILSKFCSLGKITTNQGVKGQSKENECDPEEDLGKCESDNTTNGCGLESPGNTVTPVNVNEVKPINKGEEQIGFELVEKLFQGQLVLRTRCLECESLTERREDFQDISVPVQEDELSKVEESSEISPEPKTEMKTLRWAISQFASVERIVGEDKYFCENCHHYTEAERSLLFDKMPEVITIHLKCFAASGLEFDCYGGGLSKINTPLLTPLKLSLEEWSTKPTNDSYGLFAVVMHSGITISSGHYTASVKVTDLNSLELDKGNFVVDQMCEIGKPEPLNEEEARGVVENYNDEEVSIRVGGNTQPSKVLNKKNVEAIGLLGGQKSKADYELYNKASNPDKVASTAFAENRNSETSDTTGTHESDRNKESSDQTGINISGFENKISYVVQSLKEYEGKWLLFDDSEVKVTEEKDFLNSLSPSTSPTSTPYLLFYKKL
# In short: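 1nM USP1/UAF1 + cpd, 15 min RT; start w/ Ub-Rho 150nM final; kinetic FL 480/540 nm, 6 reads q60 s. Buffer 50mM HEPES pH 7.8, 0.5mM EDTA, 1mM TCEP, 0.01% Tween-20, 0.1 mg/ml BSA.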
# [16] = target: DNA dC->dU-editing enzyme APOBEC-3G (Homo sapiens) (UniProt Q9HC16); experiment: qHTS for inhibitors of Vif-A3G interactions: Validation (AID 588379); further: 0% is about no effect
# Chain of DNA dC->dU-editing enzyme APOBEC-3G (Homo sapiens) (Q9HC16 whole entry, looked up): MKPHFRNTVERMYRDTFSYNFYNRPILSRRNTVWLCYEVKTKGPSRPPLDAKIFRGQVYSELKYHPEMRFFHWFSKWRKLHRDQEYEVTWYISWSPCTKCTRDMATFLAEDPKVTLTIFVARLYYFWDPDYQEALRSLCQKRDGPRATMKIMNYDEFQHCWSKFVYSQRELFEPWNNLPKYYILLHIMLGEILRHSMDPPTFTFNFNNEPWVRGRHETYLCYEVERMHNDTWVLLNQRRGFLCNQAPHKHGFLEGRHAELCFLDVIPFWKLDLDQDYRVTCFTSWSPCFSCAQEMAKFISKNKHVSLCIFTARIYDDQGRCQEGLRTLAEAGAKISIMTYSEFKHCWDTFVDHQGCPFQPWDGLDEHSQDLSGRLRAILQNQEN
# In short: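 Yellow fluorescence (Ex 488, Em 500-530) of Vif-coexpressing HeLa A3G-eYFP cells, scanned by Acumen cytometer, reports blocked A3G degradation. Cells plated at 700/well overnight at 37 deg C before compound addition, then a further overnight compound incubation at 37 deg C.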
# [17] = target: Cytochrome P450 3A4 (Homo sapiens) (UniProt P08684); experiment: qHTS Assay for Inhibitors and Substrates of Cytochrome P450 3A4 (AID 884); further: potency means the concentration at half of the fitted maximal effect; nearly all actives have a fitted effect of over 50% in size
# Chain of Cytochrome P450 3A4 (Homo sapiens) (P08684 whole entry, looked up): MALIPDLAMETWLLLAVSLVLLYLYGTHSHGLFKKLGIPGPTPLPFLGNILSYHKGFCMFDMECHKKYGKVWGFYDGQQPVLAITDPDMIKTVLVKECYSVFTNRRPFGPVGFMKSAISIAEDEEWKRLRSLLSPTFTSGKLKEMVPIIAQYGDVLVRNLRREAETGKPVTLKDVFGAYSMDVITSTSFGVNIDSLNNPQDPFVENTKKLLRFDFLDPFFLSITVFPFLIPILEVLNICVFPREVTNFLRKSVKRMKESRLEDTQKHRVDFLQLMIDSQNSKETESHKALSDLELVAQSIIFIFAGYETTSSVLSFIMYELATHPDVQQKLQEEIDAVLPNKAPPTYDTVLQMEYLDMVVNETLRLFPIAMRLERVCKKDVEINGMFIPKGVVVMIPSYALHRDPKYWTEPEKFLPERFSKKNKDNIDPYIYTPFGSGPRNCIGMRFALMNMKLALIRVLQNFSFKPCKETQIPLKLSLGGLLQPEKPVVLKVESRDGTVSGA
# In short: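 Luminescent readout of luciferin produced by CYP3A4 (20 nM) dealkylation of Luciferin-PPXE, 25 uM (its KM). NADPH-driven reaction ran 60 min at RT after 10 min compound preincubation; data scaled to 57 uM ketoconazole as 100% inhibition.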
# [18] = target: Cytochrome P450 3A4 (Homo sapiens) (UniProt P08684); experiment: qHTS Assay for Activators of Cytochrome P450 3A4 (AID 885); further: nearly all actives have a fitted effect of over 65% in size
# In short: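 Using 20nM recombinant human CYP3A4 in potassium phosphate (200mM), substrate Luciferin-PPXE at 25uM, luminescent luciferin detection followed a 60-min RT NADPH reaction; data scaled to 57 uM ketoconazole.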
# [19] = qHTS profiling for inhibitors of Plasmodium falciparum (3D7) proliferation (AID 743322; call rule not given here;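 further: infected erythrocytes exposed to compound for 72 h before lysis; 100% = DMSO vehicle wells and 0% = 0.29 µM artemisinin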); settings: P. falciparum 3D7 proliferation; at 28.7 µM (top of the series)
# In short: as §1
# [20] = qHTS profiling for inhibitors of Plasmodium falciparum (DD2) proliferation (AID 743323; call rule not given here); settings: lower = more inhibition; at 28.7 µM (top of the series)
# In short: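 Parasite proliferation measured via DNA-dye fluorescence, as uninfected erythrocytes lack DNA. Cultures at 0.3% parasitemia and 2.5% hematocrit incubated 72 h with compound; signal scaled between vehicle and 0.29 uM artemisinin wells.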
# [21] = qHTS profiling for inhibitors of Plasmodium falciparum (HB3) proliferation (AID 743324); settings: Plasmodium falciparum HB3 blood-stage proliferation; at 28.7 µM (top of the series);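 further: 100% = DMSO vehicle wells and 0% = artemisinin-treated control wells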
# In short: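 SYBR Green fluorescence (485 ex/535 em) of lysed cultures, incubated overnight at room temperature in the dark, quantifies parasite DNA. Infected erythrocytes at 0.3% parasitemia and 2.5% hematocrit were exposed 72 h; values normalized to DMSO and 0.29 uM artemisinin controls.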
# [22] = target: Cytochrome P450 2C19 (Homo sapiens) (UniProt P33261); experiment: qHTS Assay for Inhibitors and Substrates of Cytochrome P450 2C19 (AID 899); further: on the % scale 0 is the no-effect control and ±100 the full control effect; nearly all actives have a fitted effect of over 60% in size
# Chain of Cytochrome P450 2C19 (Homo sapiens) (P33261 whole entry, looked up): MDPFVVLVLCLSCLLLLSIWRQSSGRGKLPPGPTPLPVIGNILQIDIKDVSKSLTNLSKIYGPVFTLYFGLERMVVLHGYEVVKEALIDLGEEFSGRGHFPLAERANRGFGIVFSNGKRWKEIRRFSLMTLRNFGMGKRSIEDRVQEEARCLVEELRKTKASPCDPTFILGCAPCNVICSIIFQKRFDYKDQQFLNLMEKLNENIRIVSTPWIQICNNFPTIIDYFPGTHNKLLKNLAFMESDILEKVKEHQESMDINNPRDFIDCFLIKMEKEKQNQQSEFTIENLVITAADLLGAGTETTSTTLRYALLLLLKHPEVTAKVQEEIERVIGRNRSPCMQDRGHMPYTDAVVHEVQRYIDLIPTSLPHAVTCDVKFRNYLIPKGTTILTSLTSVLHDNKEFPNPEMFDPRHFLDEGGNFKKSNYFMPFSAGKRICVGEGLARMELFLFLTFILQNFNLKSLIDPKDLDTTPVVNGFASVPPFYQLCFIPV
# In short: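 5 nM human CYP2C19 with 10uM Luciferin-H EGE (at KM) in 50mM KPO4, compound preincubated 10 min at 37C, then NADPH regeneration for 60 min at 37C. Luciferin read by luminescence after detection reagent; normalized to 57uM ketoconazole as full inhibition.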
# [23] = measured here: cell count channel max response
# [24] = measured here: lipid channel max response
smiles,measurement,setting,value
CCCCCCCCCCCCCCCC(=O)C(F)(F)F,Potency,[1],31.6 µM (active)
same,Potency,[2],> 46 µM (inactive)
same,Potency,[3],inactive
same,Potency,[4],inactive
same,"activity change, negative = inhibition",[5]; at 57.5 µM (top of the series),2.39% (inactive)
same,max response,[5]; [23],-9.26%
same,max response,[5]; [24],-5.47%
same,Potency,[6],inactive
C[C@H](CCC(=O)O)[C@H]1CCC2C3CC[C@@H]4C[C@H](O)CC[C@]4(C)C3CC[C@@]21C (some centres undefined),"parasite growth remaining, % of DMSO control (lower = more inhibition)",[7],97.2%
same,"growth, % of control",[8],98.2%
same,Potency,[6],inactive
same,Potency,[9],inactive
CC(=O)Nc1ccc(OC[C@@H](O)CNC(C)C)cc1,"activity change, negative = inhibition",[10],5.39% (inactive)
same,Potency,[1],inactive
same,"activity change, negative = inhibition",[11],-18.7% (inactive)
same,"activity, negative = inhibition",[12],9.62% (inactive)
same,Potency,[13],> 20.6 µM (inactive) and > 46 µM (inactive)
same,Potency,[2],> 20.6 µM (inactive) and > 46 µM (inactive)
same,Potency,[3],inactive
same,Potency,[4],inactive
same,Potency,[14],3.16 µM (active)
same,"activity change, negative = inhibition",[5]; at 25.7 µM (top of the series),-2.39% (inactive)
same,"activity change, negative = inhibition",[5]; at 57.5 µM (top of the series),-10.4% (inactive)
same,max response,[5]; [23],-2.07% and -0.999%
same,max response,[5]; [24],-5.59% and -8.67%
same,Potency,[15],inactive
same,Potency,[16],inactive
same,Potency,[6],inactive
O=C1C=CC(=O)C2=C1C1c3ccccc3C2c2ccccc21,Potency,[17],39.8 µM (active)
same,Potency,[18],inactive
same,Potency,[6],inactive
same,Potency,[9],inactive
OC[C@H]1OC([S-])[C@H](O)[C@@H](O)[C@H]1O.[Au+] (some centres undefined),remaining parasite growth % (stronger effect = lower value),[19],86.3%
same,"activity, percent of control",[20],98.2%
same,"remaining proliferation (% of control), lower = more inhibition",[21],78.1%
same,Potency,[6],inactive
same,Potency,[9],inactive
NC(N)=Nc1ccc(Cl)cc1,Potency,[1],inactive
same,Potency,[13],> 46 µM (inactive)
same,Potency,[2],> 46 µM (inactive)
same,Potency,[3],inactive
same,Potency,[4],inactive
same,Potency,[22],inactive
same,"activity change, negative = inhibition",[5]; at 57.5 µM (top of the series),-3.61% (inactive)
same,max response,[5]; [23],-0.36%
same,max response,[5]; [24],-4.97%
same,Potency,[15],inactive
same,Potency,[16],inactive
same,Potency,[6],inactive
